Drawing on PubChem BioAssay (NCATS), this text covers Potency and activity (max response) for 28 molecules.

The nature of assay [1]: Viability qHTS for spleen associated tyrosine kinase inhibitor (SYKi) naive MV4-11 cells (AID 1963823). Further: nearly all actives have a fitted effect of over 40% in size. Further: potency means the concentration at half of the fitted maximal effect. The procedure, abridged: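 Seeding of 500 SYKi-naive MV4-11 cells per well onto pre-dispensed compounds preceded a 72 hr incubation at 37 C. Luminescent CellTiter-Glo signal, read after 10 min at room temperature, reflected viable cells.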
(In general: Quantitative high-throughput screening tests each substance at several concentrations.)

Assay [2] in a line: Viability qHTS for spleen associated tyrosine kinase inhibitor (SYKi) drug resistant MV4-11 cells (AID 1963824). Further: nearly all actives have a fitted effect of over 35% in size. Further: potency means the concentration at half of the fitted maximal effect. The method, boiled down: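 CellTiter-Glo luminescence, read 10 min after reagent addition, reports viability after a 72 hr compound exposure. Cells are an MV4-11 line made resistant to SYK inhibition, seeded at 500 per well onto compound-containing plates.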
Assay [3] is described as follows: Quantitative highthroughput screen to assess conditional lethalithy of NOMO1 cells grown in RPMI1640 with untreated serum (RPMI+s) (AID 1963876).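 Further: 100% = DMSO wells and 0% = empty wells without cells; nearly all actives have a fitted effect of over 35% in size.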 The method, boiled down: (§1)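 Each medium arm—HPLM with 10% dialyzed FBS, or RPMI1640 with 5 mM glucose and 10% untreated or dialyzed FBS—was screened against an 11-point, 3-fold compound titration for 48 h at 37 °C, with CellTiter-Glo luminescence as endpoint.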

Assay [4] is described as follows: Quantitative highthroughput screen to assess conditional lethalithy of NOMO1 cells grown in RPMI1640 with dialyzed fetal bovine serum (RPMI+ds) (AID 1963877).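 Further: series mostly up to about 46 µM; 100% = DMSO control wells and 0% = empty wells; nearly all actives have a fitted effect of over 30% in size.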 The method, boiled down:
as §1

Assay [5] can be described thus: Quantitative highthroughput screen to assess conditional lethalithy of NOMO1 cells grown in Human Plasma-Like Medium with dialyzed fetal bovine serum (HPLM+ds) (AID 1963878).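 Further: 100% = DMSO wells and 0% = empty wells on each plate; nearly all actives have a fitted effect of over 35% in size.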 The method, boiled down:
as §1

Assay [6] in a line: Quantitative highthroughput screen to assess conditional lethalithy of P12 Ichikawa cells grown in Human Plasma-Like Medium with dialyzed fetal bovine serum (HPLM+ds) (AID 1963879). Further: series mostly up to about 46 µM; nearly all actives have a fitted effect of over 35% in size. Particulars: Potency: viability. The method, boiled down: as §1
Assay [7] in a line: Quantitative highthroughput screen to assess conditional lethalithy of P12 Ichikawa cells grown in RPMI1640 with dialyzed fetal bovine serum (RPMI+ds) (AID 1963880). The following applies: Potency: P12-Ichikawa viability. The method, boiled down:
as §1

Assay [8] in a line: Quantitative highthroughput screen to assess conditional lethalithy of P12 Ichikawa cells grown in RPMI1640 with untreated serum (RPMI+s) (AID 1963881). Particulars: Potency: viability. The method, boiled down:
as §1

A short description of assay [9]: Quantitative highthroughput screen to assess conditional lethalithy of SEM cells grown in Human Plasma-Like Medium with dialyzed fetal bovine serum (HPLM+ds) (AID 1963882). The procedure, abridged: as §1
Assay [10] is described as follows: Quantitative highthroughput screen to assess conditional lethalithy of SEM cells grown in RPMI1640 with unreated serum (RPMI+s) (AID 1963883). The procedure, abridged:
as §1

The nature of assay [11]: Quantitative highthroughput screen to assess conditional lethalithy of SEM cells grown in RPMI1640 with dialyzed fetal bovine serum (RPMI+ds) (AID 1963884). The procedure, abridged:
as §1

The nature of assay [12]: Cellular viability qHTS for adrenocortical cancer (ACC) cell line SW-13 (AID 1963989). Further: nearly all actives have a fitted effect of over 65% in size. Further: potency means the concentration at half of the fitted maximal effect.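 On activity (max response): cells grown in serum-free medium with ITS supplement; on the % scale 0 is the no-effect control and ±100 the full control effect.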 The following applies: SW-13 ACC cells viability, CellTiter-Glo, 48 h; activity (max response): active compounds read low. The procedure, abridged:
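Luminescent ATP read-out (CellTiter-Glo, 20 min at room temperature) measured metabolically competent SW-13 cells after 48 h compound treatment. Final concentrations spanned up to 46 uM; bortezomib served as positive control.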

The nature of assay [13]: Cellular viability qHTS for adrenocortical cancer (ACC) cell line NCI-H295R (AID 1963990). Further: potency means the concentration at half of the fitted maximal effect; nearly all actives have a fitted effect of over 60% in size. The procedure, abridged: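 IC50 and maximal efficacy derive from four-parameter logistic modelling of titration curves, with reads scaled between DMSO-only wells (0%) and doxorubicin hydrochloride (100% inhibition). Compounds spanned up to 46 uM over 48 h.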

Several values for one entry are separate records, joined by “and”; a condition that tells them apart may be missing. Equal values may be shown once. Inconclusive results are not listed. A number with no mark means an inactive call. Activity calls are given as the source filed them. The call rests on the fitted dose curve; in most records, active means well fitted curve in the direction sought with a large enough effect; inconclusive means small, poorly fitted or top-dose-only effect, or another doubt; inactive means no such curve, though single readings can be large; an effect the other way counts as inactive or inconclusive.

On to `C[C@H]1[C@H](/C=C/c2ccc(-c3ccccc3C#N)cn2)[C@@H]2[C@@H](C)OC(=O)[C@@H]2C[C@@H]1C`, for which the Potency in assay [1] was 8.2 µM (active); in [2], 7.31 µM (active).
On to `Cc1cccc(Nc2cc(Cl)nc(SCC(=O)O)n2)c1C`, for which the Potency result in assay [1] and in [2] was “inactive” throughout.
Regarding `COc1cc(C2CC(=O)Nc3c2cc(Br)c2ccccc32)cc(OC)c1OC` (configuration not stated), the Potency entry in assay [1] and in assay [2] was “inactive” each time.
On to `CNC12CC3C[C@@](C)(C1)C[C@](C)(C3)C2`, for which the Potency result in [1] and in [2] was “inactive” throughout.
For `CC(C)c1nc(-c2ccc(NC(=O)Nc3cccc(C(F)(F)F)c3)c3ccccc23)c2c(N)nccn12`, the Potency in assay [1] is 0.366 µM (active); in assay [2] it was 0.411 µM (active).
Turning to `c1ccc(Cc2ncc3c(n2)CCNCC3)cc1`, the Potency entry in assay [1] and in [2] was “inactive” throughout.
As for `CC(=O)c1ccc(O[C@@H]2O[C@H](CO[C@@H]3OC[C@@H](O)[C@H](O)[C@H]3O)[C@@H](O)[C@H](O)[C@H]2O)cc1`, the Potency result in assay [1] and in [2] was “inactive” in each case.
Take `C=C(CO)C12OC1C1(C)C(=CC2=O)C(O)C(O)CC1C` (configuration not stated): the Potency entry in [1] and in assay [2] was “inactive” each time.
Take `COc1cc(C2Oc3c(OC)cc(CCCO[C@@H]4O[C@H](CO)[C@@H](O)[C@H](O)[C@H]4O)cc3C2CO)ccc1O` (some centres not stated): the Potency result in assay [1] and in assay [2] was “inactive” throughout.
In the case of `Cc1ccc2c(n1)Oc1ccc(C(C)C(=O)OCC(=O)N(C)C)cc1C2` (configuration not stated), the Potency in assay [1] was 11.9 µM (active). The Potency entry in assay [2] is “inactive”.
The corresponding values for `C#CCN(Cc1cc2c(=O)[nH]c(C)nc2cc1Br)c1ccc(C(=O)NCc2cccnc2)cc1` are “inactive” and “inactive”.
With `C[C@@H]1CC[C@]2(C(=O)O[C@@H]3O[C@H](CO)[C@@H](O)[C@H](O)[C@H]3O)CC[C@]3(C)C(=CCC4[C@@]5(C)C[C@@H](O)[C@H](O)[C@](C)(C(=O)O)C5CC[C@]43C)[C@@H]2[C@]1(C)O` (some centres not stated), the Potency entry in assay [1] and in assay [2] was “inactive” each time.
Consider `Cc1oc2nc3c(c(NC(=O)CN4CCCC4=O)c2c1C)CCCC3`, for which the Potency result in assay [1] and in assay [2] was “inactive” in each case.
As for `CC(=O)OC[C@]12[C@H](OC(C)=O)C(=O)[C@@H]3[C@@H](O)[C@@]14O[C@@]3(C)COC(=O)c1cccnc1[C@@H](C)[C@H](C)C(=O)O[C@@H]([C@H](O)[C@@H]2OC(C)=O)[C@]4(C)O`, the values for the Potency in assay [1] and in assay [2] were 1.72 µM (active) and 3.43 µM (active), respectively.
For the molecule `C=C1CC[C@H]2[C@@](C)(CCC(O)[C@@]2(C)CO)[C@@H]1/C=C/C(=C\C(=O)O)C(=O)O` (some centres not stated), the Potency result in assay [1] and in [2] was “inactive” in each case.
`C=C(C(=O)O)[C@H]1C[C@]2(C)C(=O)CC[C@]23O[C@H]1C[C@@H]3C`: the Potency result in assay [1] and in assay [2] was “inactive” throughout.
As for `CC1CCCC[C@H]2C(=O)C=C[C@H](O)[C@@H]2CC(=O)O1` (some centres not stated), the Potency in [1] and in [2] was 0.731 µM (active) in each case.
On to `CC(C)(C)[C@H](NC(=O)c1ccc(N)c(Cl)c1)C(=O)N1CCC[C@H]1C(=O)N[C@H](C#N)CC(=O)O`, for which the Potency entry in assay [1] and in [2] was “inactive” throughout.
Take `CC(C)=CCCC1(C)/C=C/C(OC(=O)C=C(C)C)C(C)(O)/C=C/C(=O)/C(CO)=C\C1` (configuration not stated): the results for the Potency in assay [1] and in assay [2] were 1.59 µM (active) and 2.52 µM (active), respectively.
As to `CCC(C)/C=C(C)/C=C/C1=CC2=C(Cl)C(=O)C(C)(OC(C)=O)C(=O)C2=CN1CCCCC(N)C(=O)O` (configuration not stated), the Potency entry in assay [1] and in [2] was “inactive” in each case.
Regarding `CC(C)C(CO)Nc1nc(Nc2cc(N)cc(Cl)c2)c2ncn(C(C)C)c2n1` (configuration not stated), the Potency was 0.517 µM (active) in [1] and 0.82 µM (active) in [2].
Consider `C=C1C(=O)O[C@@H]2/C=C(/C)[C@@H](OC(C)=O)C/C=C(\C)C[C@@H](OC(=O)/C(=C/CO)CO)[C@@H]12`, for which the figures for the Potency in assay [1] and in assay [2] were 3.99 µM (active) and 3.55 µM (active), respectively.
For the molecule `CC(C)C(C)C(O)C1CC23CC(=O)C4(O)C(=C2CCC3C1C)C=CC1(O)CC(O)CCC14C` (configuration not stated), in assay [1], the Potency entry is “inactive”. For the same molecule, the Potency in [2] was 7.09 µM (active).
On to `CC(C)C1NC(=O)CNC(=O)C2CCCN2C(=O)C(Cc2c[nH]c3ccccc23)NC(=O)CNC(=O)C(C(O)c2ccc(O)cc2)NC(=O)CNC1=O` (configuration not stated), for which the Potency result in assay [1] and in assay [2] was “inactive” each time.
Turning to `COc1cccc(-c2cn(-c3ccc(CCN4CCC(O)CC4)cc3)c3ncnc(N)c23)c1`, the Potency was 2.06 µM (active) in assay [1] and 2.31 µM (active) in [2].
Consider `C[C@@H]1O[C@@H](O[C@H]2[C@H](Oc3cc(O)c(C(=O)CCc4ccc(O)cc4)c(O)c3)O[C@H](CO)[C@@H](O)[C@@H]2O)[C@H](O)[C@H](O)[C@H]1O`, for which the Potency entry in assay [1] and in [2] was “inactive” in each case.
As for `O=c1cc(-c2cccc3c2Sc2ccccc2S3)oc(N2CCOCC2)c1`, the Potency is 6.51 µM (active) and 16.6 µM (active) in assay [1]; 5.8 µM (active) and 9.34 µM (active) in assay [2]; 28200 nM (active) in [12]; 25100 nM (active) in assay [13]. For the same molecule, the Potency result in [3], in assay [4], in assay [5], in assay [6], in [7] and in assay [8] was “inactive” in each case. Besides, the Potency result in assay [9], in assay [10] and in [11] was “inactive” throughout.
On to `COC(=O)C1C2CC3c4[nH]c5cc(OC)ccc5c4CCN3CC2CC(OC(=O)c2cc(OC)c(OC)c(OC)c2)C1OC` (configuration not stated), for which the results for the Potency in assay [1] and in [2] were 16.6 µM (active) and 11.8 µM (active), respectively. The Potency entry in [3], in [4], in [5], in assay [6], in assay [7] and in [8] was “inactive” throughout. Also, the Potency result in assay [9], in assay [10] and in assay [11] was “inactive” in each case. The activity (max response) in assay [12] was -10.6%.
